Source: the supplement of paper PMC7411054
Structures can show the parent of a compound that is named as a salt.

system: HepG2-CANX-COX4; experiment: lowest phenotypically active concentration; higher = less potent; conditions: treatment time: 24 h
Procedure, shortened: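 Phenotypic activity depended on meeting both a deviation and a reproducibility criterion. The fifteen gene-edited A549, HepG2 and WPMY1 reporter lines were treated at 0.3, 1, 3 or 9 µM for 24 h, four wells each, then imaged live with features normalised to solvent control wells. Deviation required ≥3 of 4 wells past the 95th percentile of control Euclidean distances, and reproducibility a median replicate Pearson correlation above the 95th percentile of non-replicates.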

Structure (SMILES)	lowest phenotypically active concentration [µM]
Nc1nc(Cl)nc2c1ncn2[C@@H]1O[C@H](CO)[C@@H](O)[C@@H]1F [clofarabine]	≤ 0.3
Cc1nc(Nc2ncc(C(=O)Nc3c(C)cccc3Cl)s2)cc(N2CCN(CCO)CC2)n1 [dasatinib]	≤ 0.3
O=C(NCc1cccc(O)c1)Nc1nc(-c2ccncc2)cs1 [RKI 1447 dihydrochloride]	≤ 0.3
CC(C)n1nc(-c2cc3cc(O)ccc3[nH]2)c2c(N)ncnc21	≤ 0.3
COc1ccc(-c2ccc3ncc4c(c3c2)n(-c2ccc(N3CCNCC3)c(C(F)(F)F)c2)c(=O)n4C)cn1	≤ 0.3
CC(C)(C)c1cnc(CSc2cnc(NC(=O)C3CCNCC3)s2)o1	≤ 0.3
O=C(O)c1ccc(Nc2ncc3c(n2)-c2ccc(Cl)cc2C(c2c(F)cccc2F)=NC3)cc1	≤ 0.3
COc1ccc(S(=O)(=O)N(C(C)=O)c2ccccc2/C=C/c2cc[n+]([O-])cc2)cc1	3
CC(C)(C)Nc1nc(Nc2ccc(C(N)=O)cc2)cc(N)c1C#N	3
Nc1cccc(-c2cc3c(Oc4cccc(O)c4)ncnc3[nH]2)c1	9
c1ccc2c(c1)Cc1c(Nc3ccc4c(c3)OCCO4)n[nH]c1-2	3
Cc1c(NC(=O)OC[C@@H]2COCCN2)cn2ncnc(Nc3ccc4c(cnn4Cc4cccc(F)c4)c3)c12	9
CCC(=O)N1CCN(c2ccc(-n3c(=O)ccc4cnc5ccc(-c6cnc7ccccc7c6)cc5c43)cc2C(F)(F)F)CC1 [Torin 1]	≤ 0.3
COc1c(Nc2cc(C)[nH]n2)nc(Sc2ccc(S(=O)(=O)Cc3cccc([N+](=O)[O-])c3F)cc2F)nc1N1CCOCC1 [Centrinone]	3
COc1cc2c(NC3CCN(C(C)C)CC3)nc(N3CCC(F)(F)CC3)nc2cc1OCCCN1CCCC1	1
CC(=O)c1c(C)c2cnc(Nc3ccc(N4CCNCC4)cn3)nc2n(C2CCCC2)c1=O	≤ 0.3
CN1c2ccccc2C(=O)N2CCc3c([nH]c4ccccc34)[C@H]21 [Evodiamine]	3
CO[C@H]1C=CC=C(C)C(=O)NC2=CC(=O)C(NCCN(C)C)=C(C[C@@H](C)C[C@H](OC)[C@H](O)[C@@H](C)C=C(C)[C@@H]1OC(N)=O)C2=O [17-DMAG hydrochloride]	≤ 0.3
Cc1noc(C)c1-c1cc(O)cc(C(O)c2ccccc2)c1 (centres undefined)	3
O=C(Nc1ccc(-c2ccnc(Nc3ccc(N4CCOCC4)cc3)n2)cc1)[C@@H]1CCCN1	3

Structure (SMILES)	lowest phenotypically active concentration [µM]
NC1(C(=O)N[C@@H](CCO)c2ccc(Cl)cc2)CCN(c2ncnc3[nH]ccc23)CC1	3
NC(=O)Nc1cc(-c2cccc(F)c2)sc1C(=O)N[C@H]1CCCNC1 [AZD 7762 hydrochloride]	1
COc1cc2nc(-c3cc(F)ccc3O)nc(N[C@@H]3CNC[C@H]3C(C)(C)O)c2cc1OC	1
Cc1c[nH]c2nccc(Oc3c(F)cc(Nc4cc(Cl)nc(N)n4)cc3F)c12	≤ 0.3
C[C@H]1[C@H]2CC[C@H]3[C@@H]4CC=C5C[C@@H](N(C)C)CC[C@]5(C)[C@H]4CC[C@]23CN1C [Conessine]	9
CON(C)C(=O)N1N=C(c2cc(F)ccc2F)S[C@@]1(CCCN)c1ccccc1 [ARRY 520 trifluoroacetate]	≤ 0.3
CC[C@H](CO)Nc1nc(NCc2ccc(-c3ccccn3)cc2)c2ncn(C(C)C)c2n1	≤ 0.3
Oc1cccc(-c2nc(N3CCOCC3)c3oc4ncccc4c3n2)c1 [PI 103 hydrochloride]	≤ 0.3
COc1cc(/C=C/c2ccc(OC)cc2OC)cc(OC)c1	3
COc1cc2c(cc1-c1c(C)noc1C)ncc1[nH]c(=O)n([C@H](C)c3ccccn3)c12 [I-BET 151 dihydrochloride]	3
COc1cccc(-c2cc(F)ccc2[C@H]2Cc3nc(N)nc(C)c3C(=O)N2)n1	≤ 0.3
COc1cc(C(=O)NC2CCN(C)CC2)c(F)cc1Nc1ncc2c(n1)N(C1CCCC1)CC(F)(F)C(=O)N2C [TAK 960 hydrochloride]	≤ 0.3
CC[C@]1(O)C[C@@H]2CN(CCc3c([nH]c4ccccc34)[C@@](C(=O)OC)(c3cc4c(cc3OC)N(C=O)[C@H]3[C@@](O)(C(=O)OC)[C@H](OC(C)=O)[C@]5(CC)C=CCN6CC[C@]43[C@@H]65)C2)C1 [vincristine]	≤ 0.3
OC[C@H]1O[C@@H](n2cnc3c(NCc4ccco4)ncnc32)[C@H](O)[C@@H]1O [Kinetin riboside]	1
N#Cc1c(C2CCNCC2)cc(-c2c(O)cccc2OCC2CC2)nc1N	9
C=CC(=O)Nc1cccc(Nc2nc(Nc3ccc(OCCOC)cc3)ncc2F)c1	3
COc1cc(N2CCC(N3CCN(C)CC3)CC2)ccc1Nc1ncnc(Nc2ccccc2S(=O)(=O)C(C)C)n1	3
Fc1ccccc1CNCc1ccc(-c2ccnc3[nH]ccc23)cc1 [OXA 06 dihydrochloride]	1
C[C@H]1COCCN1c1cc(C2(S(=O)(=O)C3CC3)CC2)nc(-c2ccc(NC(=S)NCCO)cc2)n1	≤ 0.3
